Test results reported in PubChem BioAssay AID1508600 (Functional Genomics Laboratory (NCATS/FGL), 2020).
About 3,700 (7%) of roughly 53,000 sequences were called active.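 Rule for the calls: active = gene knockdowns whose robust z-score for IL-1 alpha signal is at least 2 or at most -2, so actives lie on both sides; inactive = the rest.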 Only a selection was taken, and actives are over-represented in it overall.

Assay: Components of the Cytosolic LPS Sensing Pathway: Gene Identification via Genome-wide siRNA Screen;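 note: robust z of the log signal after scaling to non-targeting control siRNA wells of the plate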
Details: RAW264.7 macrophages, IL-1a HTRF, actives lie on both sides, screened at 100 nM (by protocol), cells primed 5 h with Pam3CSK4 first
Summary of the method: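 Three distinct siRNAs per gene were tested singly at 100 nM in RAW264.7 macrophages. Following Pam3CSK4 priming and 24 hour LipidA transfection, IL-1a secretion was read by HTRF.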
In the case of GGCUUUUGAAGCCAUCAAGTT against Mrpl57, the z-score is reported as -1.2 (inactive).
In the case of “CCUCCUCUCUGUUUUCUACTT against Olfr699”, the z-score is reported as -1.16 (inactive).
For GGGAGUUAUGUUGGUAUCATT against 1700029F12Rik, the z-score was -1.38 (inactive).
In the case of CGUUGCAGUCUAAGCUUGUTT against Rabac1, the z-score is reported as 4.44 (active).
For GGAUAUGGUUAAAGCCAAATT against Zg16, the z-score was -0.172 (inactive).
For GCUAUUCUGUCUACGUGUATT against H2bc18, the z-score was -0.356 (inactive).
For GGUCCAGCUCAUGAAACUUTT against Sik1, the z-score was 0.147 (inactive).
With GCGAGUUGAAGACUGAAGGTT against Ccdc68 the z-score was 1.44 (inactive).
For GGCGAGUCUACGUGACACUTT against Arrb1, the z-score was 0.701 (inactive).
With GGAUACAAAUCAGGUUCUCTT against Kansl2 the z-score was 0.0399 (inactive).
For GCACAUCUUGGACCGUUUCTT against Lhx3, the z-score was 0.851 (inactive).
In the case of GGGUCAUCGGAACAGAACUTT against Sult3a1, the z-score is reported as -2.26 (active).
With GGACUGAAUCUUUAAAGGUTT against Nkx1-2 the z-score was 0.199 (inactive).
For GGGAUUGUGUGAAUCAUACTT against Tmem230, the z-score was -1.27 (inactive).
With GGAACUGGACUUAUUCCACTT against Wnt5b the z-score was 0.652 (inactive).
With GGUUGGACGUGGUGAAGAATT against Chtf18 the z-score was -2.24 (active).
With GCUGUGUAGCAUUUUAACATT against Ank2 the z-score was -0.0376 (inactive).
For GCCAUGUGUAUGGUAGUCUTT against Olfr1247, the z-score was -1.22 (inactive).
For GCUUCAGCCAUUUCACCUUTT against Rnaseh2c, the z-score was 0.108 (inactive).
With CCUCUUCAACAAACAAGCATT against Zscan22 the z-score was -0.379 (inactive).
With GGAAAAUAAGCAUAGUGAUTT against Spesp1 the z-score was -0.35 (inactive).
In the case of “GGUGAAACGGGAUGUUAACTT against Ppargc1b”, the z-score is reported as -0.102 (inactive).
For CCUUCUCCAUGUCAGAUCUTT against Col5a2, the z-score was 0.23 (inactive).
In the case of GCUAGAGUACAGCAAGCUGTT against Aifm3, the z-score is reported as 1.21 (inactive).
In the case of GGAUGACCAGAACUUCAGUTT against Zfp956, the z-score is reported as 2.84 (active).
In the case of CCCUACAGUACUAAUCAAATT against Ptgs2, the z-score is reported as 0.6 (inactive).
In the case of GGAGGCUUAUCCUAAAAAGTT against 6330444E15Rik, the z-score is reported as -1.02 (inactive).
For GGAAACCAAAGAUAAACUCTT against Ccdc186, the z-score was 0.726 (inactive).
In the case of GAUACCAAGCUAAAAGAUCTT against Ear10, the z-score is reported as 0.0579 (inactive).
For CCCAAAGCCCUUUUAAACUTT against Hmbs, the z-score was 0.301 (inactive).
With CCAAGAAUGCCCAGCAAGUTT against E4f1 the z-score was 2.39 (active).
With GGUCAUUGGUAGGUCCACUTT against Rusc2 the z-score was 0.338 (inactive).
For GCCAUUAUGACAGAACGCATT against Adra1d, the z-score was -0.606 (inactive).
For GGUAGAGAAGAACGGUACCTT against Mb21d2, the z-score was 1.08 (inactive).
For CCCUUGCUAGUCCUUCUAUTT against Bora, the z-score was -0.65 (inactive).
For UUCAUGUAGGUCUACUAUUTT against Olfr203, the z-score was -0.104 (inactive).
For CCUGCUCUUCGUUAUCUUGTT against Olfr552, the z-score was 1.59 (inactive).
With GGUUUGUUUGUUUUUUGGUTT against Ajuba the z-score was 2.96 (active).
In the case of GGUUGGCUUGGAAAUGGGATT against Nanos2, the z-score is reported as 1.7 (inactive).
With GGUUGAUGGGUAAUAAACUTT against Nfatc4 the z-score was -2.16 (active).
For CGGUGACGACGGAAUUCUATT against Cpne4, the z-score was -1.42 (inactive).
In the case of CGAUUUGCCUUAUUUUUCATT against Litaf, the z-score is reported as 1.23 (inactive).
For GCAUGUAGACUACAACGUGTT against Myoz1, the z-score was -1.27 (inactive).
With GGUUAGAGAUCUUUUGAAATT against St14 the z-score was -0.333 (inactive).
With GGCUGGUCAAAAUUUGGAATT against Cdca2 the z-score was -0.9 (inactive).
In the case of GGGAAAGUCGAGCUUUUUCTT against Ifi44l, the z-score is reported as 0.0658 (inactive).
For CCAAAUCUGGUGUGAUUCATT against Arhgef4, the z-score was -0.923 (inactive).
In the case of GGAAAGCACCCAAGAAAUGTT against Gspt1, the z-score is reported as -0.915 (inactive).
With GGAUCUCGAGCUGACAGAATT against Arhgap33os the z-score was 1.31 (inactive).
For GGUAAGCUCCAAUUAUGCCTT against Ubr3, the z-score was 0.0463 (inactive).
In the case of GAGCUGUGAAUGCCUGUGGTT against Lyz2, the z-score is reported as -2.33 (active).
For CCGAGAGGUUUAAGGUCUCTT against Nsg1, the z-score was 1.18 (inactive).
For CCAGCUUUGGGAAAUACCGTT against Sertad1, the z-score was -2.39 (active).
With CGGAGCAUUGGGACAAUUUTT against Olfr690 the z-score was 1.1 (inactive).
In the case of CCCAAUUUUUAGUUGCUAATT against Rab2b, the z-score is reported as 0.0495 (inactive).
For CCUCAAAAUGGCUAUGGACTT against 1520401A03Rik, the z-score was 0.587 (inactive).
For CCACAACUAUGAGUCUAUUTT against Ech1, the z-score was 2.05 (active).
With GGGUACAAAGCAACAUUGGTT against Disp1 the z-score was 4.2 (active).
In the case of GGAUACGAGACAAUGAGAATT against Kctd2, the z-score is reported as -0.404 (inactive).
For GGGCAGUAAGACCUUCAUGTT against Dhcr24, the z-score was 0.685 (inactive).
In the case of AAAAGAUGCAUGUCUCCUUTT against Hbq1a, the z-score is reported as -1.76 (inactive).
For GGACACAUGGUGUUGACCATT against Parp12, the z-score was 0.0379 (inactive).
For GUGUGAACAGAGGCAGAAATT against Xlr3a, the z-score was -2.46 (active).
For GCUACGUGUACCUGGAGUGTT against Cpeb1, the z-score was -0.502 (inactive).
For GCCGUCUCUGUGUCACAAATT against Sirt1, the z-score was -2.19 (active).
In the case of GCCAGCUAAAGAAGUCUAUTT against Gpr17, the z-score is reported as 2.81 (active).
With CCAUUGAGGUAAUGUUUGATT against Rmnd1 the z-score was 0.978 (inactive).
With GCCUCCUGAAUGACCACAUTT against Klk1b27 the z-score was 2.29 (active).
In the case of CGGUAUAGUAGAUACUUAATT against Picalm, the z-score is reported as 2.01 (active).
